PLK1 PBD block – blocks phosphopeptide binding to human PLK1 polo-box domain | Potency, µM, inactives show max response, negative = inhibition, most hits filed as inhibitors | Plk1 PBD binding of FITC phosphopeptide, fluorescence polarization | P53350 | 360,000 tested, 2.8% active | AID 720504; note: series mostly up to about 57 µM; % is set by controls: 0 for no effect and ±100 for the full control effect; nearly all actives have a fitted effect of over 65% in size
HP1b binding inh – blocks HP1-beta chromodomain binding to methylated histone tails; AlphaScreen HP1-beta / biotin-H3K9me3 peptide binding; Potency, µM (top dose mostly 114 µM), without a hit: at the highest dose activity change, negative = inhibition, usual class: inhibitors; 390,000 tested, 0.56% active; AID 540317; note: nearly all actives have a fitted effect of over 70% in size
Target sequence (P83916 whole entry, looked up): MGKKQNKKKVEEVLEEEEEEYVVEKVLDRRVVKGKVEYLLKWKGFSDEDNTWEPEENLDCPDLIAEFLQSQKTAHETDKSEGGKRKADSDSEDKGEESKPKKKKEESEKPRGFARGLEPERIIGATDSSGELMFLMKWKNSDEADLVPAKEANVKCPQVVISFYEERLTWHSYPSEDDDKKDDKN
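AlphaScreen: HP1-beta (50 nM) preformed 30 min with biotin-H3(1-18)K9me3 peptide (50 nM) in PBS pH 7.4, 0.01% Tween-20. Compound added for 30 min at RT, then streptavidin donor/nickel chelate acceptor beads (10 ug/mL) for 30 min.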
JMJD2A Tudor – inhibitors of human JMJD2A Tudor domain. O75164. AlphaScreen JMJD2A-Tudor / H3K4me3 peptide binding. Potency, µM (doses to about 114 µM), inactives show top-dose activity change, negative = inhibition, hits mostly inhibitors. 390,000 tested, 4.4% active; note: % is set by controls: 0 for no effect and ±100 for the full control effect; nearly all actives have a fitted effect of over 50% in size
Sfp PPTase inh – inhibitors of Bacillus subtilis Sfp phosphopantetheinyl transferase; Q9F4F7; Biochemical Sfp PPTase activity, qHTS; Potency, µM, without a hit: largest response in the series, negative = inhibition, most hits filed as inhibitors; 310,000 tested, 3.5% active;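 note: the enzyme is Sfp with the accession as filed and its product quenches rhodamine fluorescence; 0% = enzyme reaction without inhibitor and -100% = no enzyme wells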
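Reaction rates are the 30-min fluorescence difference (ex 525, em 598 nm) in wells containing 15 nM Sfp, 5 uM rhodamine-CoA and 12.5 uM BHQ-2-YbbR at pH 7.6 with 10 mM MgCl2.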
BAZ2B block – BAZ2B (human) inhibition | AlphaScreen BAZ2B-H3K14Ac peptide displacement | Potency, µM (highest dose often 114 µM), for the others: at the top dose activity change, negative = inhibition, usual class: inhibitors | 360,000 tested, 4.4% active | Q9UIF8; note: % is set by controls: 0 for no effect and ±100 for the full control effect; nearly all actives have a fitted effect of over 60% in size
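In this displacement format the biotinylated H3(5-23) peptide acetylated at Lys14 serves as ligand at 50 nM, with BAZ2B at 50 nM in PBS pH 7.4 containing 0.01% Tween-20. Donor and acceptor beads are 10 ug/mL final.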
G9a inh – inhibitors of human histone lysine methyltransferase G9a; G9a H3K9 monomethylation, AlphaScreen, 2 h; 350,000 tested, 8.8% active; Potency, µM (top dose mostly 102 µM), for inactives: at the top dose activity, negative = inhibition, most hits filed as inhibitors; note: % is set by controls: 0 for no effect and ±100 for the full control effect; nearly all actives have a fitted effect of over 75% in size
Target sequence (Q96KQ7 913-1193 limits assumed): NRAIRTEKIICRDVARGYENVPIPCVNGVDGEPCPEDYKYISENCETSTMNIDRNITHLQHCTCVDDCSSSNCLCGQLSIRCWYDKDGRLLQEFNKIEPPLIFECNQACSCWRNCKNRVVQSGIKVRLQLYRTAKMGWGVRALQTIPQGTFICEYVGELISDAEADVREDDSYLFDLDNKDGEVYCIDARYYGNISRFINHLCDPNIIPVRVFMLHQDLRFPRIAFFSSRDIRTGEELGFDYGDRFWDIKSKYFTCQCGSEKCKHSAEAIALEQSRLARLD
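Compounds were preincubated with 20 nM G9a for 15 min, after which biotinylated H3K9 peptide (500 nM) and SAM (20 uM) started a 2 h room-temperature reaction. Monomethylated product was quantified by antibody-based AlphaScreen chemiluminescence.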
* marks the source's active call; other numbers are inactive results; [ ] = dose if it differs, or a comment. Shown are actives, neighbours in structure and some others; about 12% of the full set was active somewhere. Calls come from the whole dose curve; as a rule, active = well fitted curve in the direction sought with a large enough effect; inconclusive = small, poorly fitted or top-dose-only effect, or another doubt; inactive = no such curve, though single readings can be large; an effect the other way counts as inactive or inconclusive. Potency is the fitted concentration of half-maximal effect.

For Cc1nnc(SCC2=C(C(=O)O)N3C(=O)C(NC(=O)c4cc(F)c(F)cc4Cl)C3SC2)s1 (stereo not given) the results were PLK1 PBD block inconclusive, HP1b binding inh 9.5%, JMJD2A Tudor -25.8%, Sfp PPTase inh 50.1µM*, BAZ2B block 79.4µM* and G9a inh 28.2µM*.
O=C(Nc1nc(-c2ccccn2)cs1)C1CC(=O)N(c2ccc3c(c2)OCCO3)C1 (stereo not given) was read as PLK1 PBD block -12.4%, HP1b binding inh 13.8%, JMJD2A Tudor 35.5µM*, Sfp PPTase inh -2.4%, BAZ2B block 39.8µM* and G9a inh 10.6%[59 µM].
Screening CCNc1ccc(C(=O)OCC)cc1NC(=O)c1cccc(N(C)C)c1 returned PLK1 PBD block -4.3%, HP1b binding inh -18.1%, JMJD2A Tudor inconclusive, Sfp PPTase inh 9.6%, BAZ2B block inconclusive and G9a inh 50.1µM*.
`COc1ccc(CN(C)C(=O)CNC(=O)Cc2cccc3ccccc23)c(OC)c1OC` gave PLK1 PBD block 2.8%, HP1b binding inh 32.1%, JMJD2A Tudor -13.0%, Sfp PPTase inh 2.1% and BAZ2B block -12.0%.
`O=C(CSc1cccc[n+]1[O-])Nc1ccc2c(c1)OCO2` gave PLK1 PBD block -1.6%, HP1b binding inh 47.6%, JMJD2A Tudor -5.6%, Sfp PPTase inh -3.4%, BAZ2B block -11.9% and G9a inh 50.1µM*.
Cc1c(C2=CCN(S(=O)(=O)c3cccc(Cl)c3)CC2)c2ccccc2n1CC(=O)N1CCCC1 was read as HP1b binding inh 41.3%, JMJD2A Tudor -6.0%, BAZ2B block -24.9% and G9a inh -2.1%[59 µM].
For CC1=NN(c2ccccc2)C(=O)/C1=C/c1cn(C)c2ccccc12 the results were PLK1 PBD block -27.4%, HP1b binding inh 11.2µM*, JMJD2A Tudor 6.31µM*, Sfp PPTase inh -10.7%, BAZ2B block 5.01µM* and G9a inh -47.7%.
Screening COc1cccc(C(NC(C)=O)c2nc(-c3cccc(C(=O)O)c3)cs2)c1 (stereo not given) returned PLK1 PBD block -12.2%.
COc1ccc(NC(=O)CSc2nnc(-c3nonc3NC(C)=O)n2C)cc1Cl was read as HP1b binding inh 34.2%, JMJD2A Tudor -14.9%, BAZ2B block -2.9% and G9a inh -7.7%[59 µM].
`CCOC(=O)/C(C#N)=C1/C=Nc2ccccc2N1` gave PLK1 PBD block -1.2%, HP1b binding inh 18.9%, JMJD2A Tudor -13.4%, Sfp PPTase inh 10.9%, BAZ2B block -38.9% and G9a inh -8.8%[12.7 µM].
Screening COc1ccc(C2/C=C\CN(S(=O)(=O)c3ccc(C)cc3)C(Cc3ccccc3)C(=O)N2Cc2ccc(F)cc2)cc1 (stereo not given) returned HP1b binding inh 35.0%, JMJD2A Tudor -30.3% and Sfp PPTase inh -5.2%.
CC(=O)Nc1ccc(NC(=O)Cc2ccc(S(=O)(=O)N3CCCCC3)cc2)cc1 was read as PLK1 PBD block -2.8%, HP1b binding inh 41.2%, JMJD2A Tudor -13.1%, BAZ2B block -33.5% and G9a inh 39.8µM*.
`OCCN1CCN(CCOc2ccccc2-c2ccccc2)CC1` gave PLK1 PBD block -7.5%, HP1b binding inh 6.1%, JMJD2A Tudor -18.4%, Sfp PPTase inh -10.0%, BAZ2B block 13.2% and G9a inh 0.5%[59 µM].
For COc1ccc(NC(=O)c2c(NCc3cccs3)sc3c2CCCCC3)c(OC)c1 the results were HP1b binding inh inconclusive, JMJD2A Tudor 44.7µM*, BAZ2B block inconclusive and G9a inh 8.91µM*.
